# Measured values as given in PubChem BioAssay (EPA / NIEHS).
# Where a structure was tested more than once in an assay, its records may differ in their call. Activity calls are given as the source filed them. Rule for the calls: active = hit-call score of the fitted dose curve at least 0.9, where 1 is the maximum; inactive = score below 0.9.
# Experiment: ATG_M_19_CIS: Attagene CIS-FACTORIAL HepG2 Assay for M19 Transcription Factor (Internal Marker) (AID 2282939)
# Conditions: HepG2 Attagene CIS-FACTORIAL M19 internal marker reporter; actives raise or lower the signal
# Protocol: ATG_CIS is a cell-based, multiplexed-readout assay that uses HepG2, a human liver cell line, with measurements taken at 24 hours after chemical dosing in a 24-well plate.ATG_M_19_CIS is one of 52 assay component(s) measured or calculated from the ATG_CIS assay. It is designed to make measurements of mRNA induction, a form of inducible reporter, as detected with fluorescence intensity signals by Reverse transcription polymerase chain reaction (RT-PCR) and Capillary electrophoresis technology.Data from the assay component ATG_M_19_CIS was analyzed into 1 assay endpoint. This assay endpoint, ATG_M_19_CIS, was analyzed with bidirectional fitting relative to DMSO as the negative control and baseline of activity. Using a type of inducible reporter, measures of mRNA for gain or loss-of-signal activity can be used to understand the background control at the transcription factor-level as they relate to the gene . Furthermore, this assay endpoint can be referred to as a secondary readout, because this assay has produced multiple assay endpoints where this one serves a background control function. To generalize the intended target to other relatable targets, this assay endpoint is annotated to the background measurement intended target family, where the subfamily is internal marker.
# Human liver HepG2 cells are transiently transfected with multiple reporter transcription units (MRTUs) in 6-well plates using FuGene 6 reagent (Roche; 3 ml FuGene/1 mg DNA). The MRTU constructs are regulated by a cis-regulating element (promoter). […] A major difference between the CIS and TRANS system is that in CIS activities of endogenous TFs are measured, whereas the TRANS assay evaluates changes in activities of exogenous, chimeric NR-Gal4 proteins. […] At the end of 24 hour incubation, total RNA was isolated using TriZol reagent (Invitrogen). The isolated RNA is then reverse-transcribed using oligo(dT) primer and Mo-MLV reverse transcriptase (Invitrogen) with DNAse I (Ambion) treatment for 30 min. The one-tenth of the produced cDNA was amplified by PCR using Taq DNA polymerase (Invitrogen) and two reporter sequence-specific primers. The PCR products were fluorescently labeled by primer extension with 6-arboxyfluorescein (6-FAM) 5'-labeled reporter sequence-specific primer (2 min at 95 C, 20 s at 68 C and 10 min at 72 C) and these products were digested with 5U of HpaI (New England Biolabs) for 2h at 37 C. The fragments were purified using Qiaquick PCR columns (Qiagen), analyzed on an ABI 3130xL genetic analyzer (Applied Biosystems) with peak positions identified by using a set of X-rhodamine (ROX)-labeled MapMarker1000 molecular weight standards (BioVentures). The raw capillary electrophoresis data was processed using Attagraph software (Attagene).
SMILES,outcome,AC50
O=C1OC2(c3ccccc31)c1cc(Br)c(O)c(Br)c1Oc1c2cc(Br)c(O)c1Br,inactive,–
NC(=O)N(O)[C@@H]1C=C[C@H](Oc2cccc(Oc3ccc(F)cc3)c2)C1,inactive,–
CC(C)(C)CC(C)(C)c1ccc(O)c(-n2nc3ccccc3n2)c1,inactive,–
N#C[C@@H]1CC(F)(F)CN1C(=O)CNC1CC2CCC(C1)N2c1ncccn1 (stereo not given in full),inactive,–
CCCOC(=O)c1ccc(O)cc1,inactive,–
CC(=O)NC1(c2cccc(F)c2)CCN(CC[C@@]2(c3ccc(Cl)c(Cl)c3)CN(c3ccccc3)C(=O)CO2)CC1,inactive,–
FC(F)(I)C(F)(F)C(F)(F)C(F)(F)C(F)(F)C(F)(F)I,inactive,–
COCC(C)O (stereo not given),inactive,–
CCCCCCC(=O)O,inactive,–
CN1CCN(c2ccccc2/C=C2\SCCN(c3ccc(Cl)c(Cl)c3)C2=O)CC1,inactive,–
CCOC(=O)CC(O)(CC(=O)OCC)C(=O)OCC,inactive,–
COc1ccc([N+](=O)[O-])cc1N,inactive,–
CCC(C)(C)C1CCC(O)CC1 (stereo not given),inactive,–
CCCCCCCCCCCCCC[N+](C)(C)C,inactive,–
CCCCC[C@H](O)CC(=O)CCc1ccc(O)c(OC)c1,inactive,–
CCCCC(CC)COC(=O)CCCCC(=O)OCc1ccccc1 (stereo not given),inactive,–
O=c1c(-c2ccc(O)cc2)coc2cc(O)ccc12,inactive,–
CC[C@H](c1ccc(O)cc1)[C@@H](CC)c1ccc(O)cc1,inactive,–
Oc1cc2ccccc2c2ccccc12,inactive,–
CCC(=C(c1ccc(O)cc1)c1ccc(OCCN(C)C)cc1)c1ccccc1,inactive,10.7 µM (active)

SMILES,outcome,AC50
Oc1cccc(O)c1,inactive,–
Cc1ccc(S(=O)(=O)O)c(C)c1,inactive,–
CCCCCCCCCCCCCCCS(=O)(=O)Oc1ccccc1,inactive,–
CC(O)C(=O)O (stereo not given),inactive,–
Cc1cc(CCN2CCN(c3nsc4ccccc34)CC2)cc2c1NC(=O)CC2(C)C,inactive,–
NCC(F)(F)C(F)(F)C(F)(F)C(F)(F)C(F)(F)C(F)(F)C(F)(F)F,inactive,–
CC(=O)CC(C)(C)O,inactive,–
O=C(O)Cc1cc(I)c(Oc2cc(I)c(O)c(I)c2)c(I)c1,inactive,–
CCCCCCCCCCCCN1CCCC1=O,inactive,–
C=C(C)C(=O)OCCC(F)(F)C(F)(F)C(F)(F)C(F)(F)C(F)(F)C(F)(F)F,inactive,–
CC(O)CO (stereo not given),inactive,–
C#C[C@]1(O)CC[C@H]2[C@@H]3CCC4=CC(=O)CC[C@@H]4[C@H]3CC[C@@]21C,inactive,–
Nc1cccc2c(N)cccc12,inactive,–
O=C(OCCOCCOC(=O)c1ccccc1)c1ccccc1,inactive,–
O=[N+]([O-])c1ccc(O)cc1,inactive,–
CC(C)(C)c1cccc(C(C)(C)C)c1O,inactive,–
CC[C@H](C)[C@@H](C(=O)O)n1sc2ccccc2c1=O,inactive,–
CC(C)CCCCCCOC(=O)CCCCC(=O)OCCCCCCC(C)C,inactive,–
OCCC(F)(F)C(F)(F)C(F)(F)C(F)(F)C(F)(F)C(F)(F)F,inactive,–
